{"source": "PubChem BioAssay (NCATS)", "note": "Inconclusive results are not listed. Values without a mark were called inactive. Calls follow the shape of the dose curve; as a rule, active = well fitted curve in the direction sought with a large enough effect; inconclusive = small, poorly fitted or top-dose-only effect, or another doubt; inactive = no such curve, though single readings can be large; an effect the other way counts as inactive or inconclusive.", "data": [{"assay": "Cell Viability - LYMP2-003 (AID 965);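 also: cells exposed to compounds for 24 h before reading; 0% = DMSO only and full effect = 92 µM tetraoctylammonium bromide; nearly all actives have a fitted effect of over 50% in size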", "conditions": "LYMP2-003 lymphoblastoid cell viability; series mostly up to 92.2 µM; activity change, negative = cytotoxicity: at the top concentration", "procedure,_shortened": "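Acute cytotoxicity is scored as a concentration-dependent drop in intracellular ATP, measured by luciferase luminescence in human lymphoblastoid cells treated for 24 hours at 37 C. AC50 values derive from Hill-equation modelling.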", "units": {"activity change, negative = cytotoxicity": "%"}, "values": [{"smiles": "CC(C#N)CCC#N", "note": "(stereo unspecified)", "activity change, negative = cytotoxicity": 11.4}, {"smiles": "Nc1cc(Cl)ccc1Cl", "activity change, negative = cytotoxicity": 9.04}, {"smiles": "Nc1cccc(Cl)c1", "activity change, negative = cytotoxicity": 20}, {"smiles": "ClCc1ccccc1", "activity change, negative = cytotoxicity": 18.1}, {"smiles": "CCC/C=N/O", "activity change, negative = cytotoxicity": 21.4}, {"smiles": "COc1c(C(C)(C)C)cc([N+](=O)[O-])c(C)c1[N+](=O)[O-]", "activity change, negative = cytotoxicity": 14.1}, {"smiles": "O=S(=O)(Cl)c1ccccc1", "activity change, negative = cytotoxicity": 0.0662}, {"smiles": "C=CCOCC1CO1", "note": "(stereo unspecified)", "activity change, negative = cytotoxicity": 17.8}, {"smiles": "c1ccoc1", "activity change, negative = cytotoxicity": 4.57}, {"smiles": "Clc1ccccc1", "activity change, negative = cytotoxicity": 10.4}, {"smiles": "CCOC(=O)C1OC1(C)c1ccccc1", "note": "(stereo unspecified)", "activity change, negative = cytotoxicity": 9.23}, {"smiles": "C/C=C/CC#N", "activity change, negative = cytotoxicity": 21.7}, {"smiles": "C=CCCl", "activity change, negative = cytotoxicity": -5.35}, {"smiles": "Brc1cccc(-c2ccccc2)c1", "activity change, negative = cytotoxicity": 22.8}, {"smiles": "C=CCO", "activity change, negative = cytotoxicity": 13.4}, {"smiles": "OCCCCO", "activity change, negative = cytotoxicity": 3.86}, {"smiles": "Nn1cnnc1", "activity change, negative = cytotoxicity": 22.2}, {"smiles": "BrCCc1ccccc1", "activity change, negative = cytotoxicity": -4.76}, {"smiles": "Clc1cc(Cl)c(Cl)c(Cl)c1", "activity change, negative = cytotoxicity": 4.01}, {"smiles": "CN(C)C(=O)Cl", "activity change, negative = cytotoxicity": 3.99}, {"smiles": "CC(=O)NNc1ccccc1", "activity change, negative = cytotoxicity": 5.33}, {"smiles": "Cc1ccc(N=C=O)cc1N=C=O", "activity change, negative = cytotoxicity": 11.3}, {"smiles": "OCC(Cl)CCl", "note": "(stereo unspecified)", "activity change, negative = cytotoxicity": 8.39}, {"smiles": "CC(C)CON=O", "activity change, negative = cytotoxicity": 19.1}, {"smiles": "CC[N+](=O)[O-]", "activity change, negative = cytotoxicity": 11.8}, {"smiles": "CC(C)(Cl)[N+](=O)[O-]", "activity change, negative = cytotoxicity": 7.58}, {"smiles": "C[N+](=O)[O-]", "activity change, negative = cytotoxicity": 9.42}, {"smiles": "CC(C)OC(=O)Cc1ccccc1", "activity change, negative = cytotoxicity": 21.5}, {"smiles": "ClCC(Br)CBr", "note": "(stereo unspecified)", "activity change, negative = cytotoxicity": 16.3}]}, {"assay": "Cell Viability - LYMP2-004 (AID 966);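 also: plate controls were DMSO only for no effect and tetraoctylammonium bromide control for full effect; nearly all actives have a fitted effect of over 65% in size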", "conditions": "LYMP2-004 lymphoblastoid cell viability, qHTS; series mostly up to 92.2 µM; activity change, negative = cytotoxicity: at the top concentration", "procedure,_shortened": "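Acute toxicity is scored as a concentration-dependent drop in intracellular ATP, quantified by luciferase luminescence, in human lymphoblastoid cells exposed to compound for 24 hr. AC50 derives from Hill-equation modelling.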", "units": {"activity change, negative = cytotoxicity": "%"}, "values": [{"smiles": "CC(C#N)CCC#N", "note": "(stereo unspecified)", "activity change, negative = cytotoxicity": -2.86}, {"smiles": "Nc1cc(Cl)ccc1Cl", "activity change, negative = cytotoxicity": 7.27}, {"smiles": "Nc1cccc(Cl)c1", "activity change, negative = cytotoxicity": 27.3}, {"smiles": "ClCc1ccccc1", "activity change, negative = cytotoxicity": 15.8}, {"smiles": "CCC/C=N/O", "activity change, negative = cytotoxicity": -3.51}, {"smiles": "COc1c(C(C)(C)C)cc([N+](=O)[O-])c(C)c1[N+](=O)[O-]", "activity change, negative = cytotoxicity": 4.51}, {"smiles": "O=S(=O)(Cl)c1ccccc1", "activity change, negative = cytotoxicity": -29.6}, {"smiles": "C=CCOCC1CO1", "note": "(stereo unspecified)", "activity change, negative = cytotoxicity": 19.1}, {"smiles": "c1ccoc1", "activity change, negative = cytotoxicity": 13}, {"smiles": "Clc1ccccc1", "activity change, negative = cytotoxicity": 8.52}, {"smiles": "ClC(Cl)(Cl)C(Cl)(Cl)Cl", "activity change, negative = cytotoxicity": 11.9}, {"smiles": "CCOC(=O)C1OC1(C)c1ccccc1", "note": "(stereo unspecified)", "activity change, negative = cytotoxicity": -5.32}, {"smiles": "C/C=C/CC#N", "activity change, negative = cytotoxicity": 24.2}, {"smiles": "ClC(Cl)C(Cl)Cl", "activity change, negative = cytotoxicity": 12}, {"smiles": "C=CCCl", "activity change, negative = cytotoxicity": 15}, {"smiles": "Oc1c(Cl)cccc1Cl", "activity change, negative = cytotoxicity": -20.9}, {"smiles": "Brc1cccc(-c2ccccc2)c1", "activity change, negative = cytotoxicity": 23.6}, {"smiles": "C=CCO", "activity change, negative = cytotoxicity": -4.17}, {"smiles": "OCCCCO", "activity change, negative = cytotoxicity": -0.748}, {"smiles": "Nn1cnnc1", "activity change, negative = cytotoxicity": 14.5}, {"smiles": "BrCCc1ccccc1", "activity change, negative = cytotoxicity": -24.3}, {"smiles": "Cc1ccccc1[N+](=O)[O-]", "activity change, negative = cytotoxicity": -1.67}, {"smiles": "CCCCOC(=O)c1ccccc1N", "activity change, negative = cytotoxicity": 11}, {"smiles": "Clc1cc(Cl)c(Cl)c(Cl)c1", "activity change, negative = cytotoxicity": 8.16}, {"smiles": "Cc1ccc(N)c(C)c1", "activity change, negative = cytotoxicity": 10.8}, {"smiles": "C1CC2OC2CC1C1CO1", "note": "(stereo unspecified)", "activity change, negative = cytotoxicity": 2.71}, {"smiles": "CN(C)C(=O)Cl", "activity change, negative = cytotoxicity": 2.06}, {"smiles": "CC(=O)NNc1ccccc1", "activity change, negative = cytotoxicity": -6.87}, {"smiles": "Cc1ccc(N=C=O)cc1N=C=O", "activity change, negative = cytotoxicity": 7.99}, {"smiles": "O=C(Cl)OCc1ccccc1", "activity change, negative = cytotoxicity": 7.1}, {"smiles": "C=CC(=O)OC", "activity change, negative = cytotoxicity": 10.8}, {"smiles": "CCN(CC)N=O", "activity change, negative = cytotoxicity": 13}, {"smiles": "OCC(Cl)CCl", "note": "(stereo unspecified)", "activity change, negative = cytotoxicity": 4.54}, {"smiles": "CC(C)CON=O", "activity change, negative = cytotoxicity": 15.4}, {"smiles": "CC[N+](=O)[O-]", "activity change, negative = cytotoxicity": 7.21}, {"smiles": "CC(C)(Cl)[N+](=O)[O-]", "activity change, negative = cytotoxicity": 20.9}, {"smiles": "C[N+](=O)[O-]", "activity change, negative = cytotoxicity": -3.04}]}]}
